HEK cytotox = Cytotoxic Profiling in HEK 293 Cell Line of Diverse Libraries Using Quantitative High-Throughput Screening; 94,000 tested, 6.6% active; Potency, µM (doses to about 115 µM), for the others: at the highest dose activity change, negative = cytotoxicity, most hits filed as inhibitors; HEK 293 viability, ATP luminescence (CellTiter-Glo), 48-72 h; further: on the % scale 0 is the no-effect control and ±100 the full control effect; nearly all actives have a fitted effect of over 60% in size
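Viability of HEK 293 cells, plated at 250 cells/well, was judged by cellular ATP after compound treatment for 48 or 72 hr. Luminescence was imaged 10 min after CellTiter-Glo addition at room temperature.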
FLuc inh-1 = Firefly luciferase inhibition profiling of diverse chemical library using quantitative high-throughput screening; AID 1347043, 2019; purified P. pyralis luciferase, luminescence, biochemical; 76,000 tested, 2.5% active; Potency, µM (top dose mostly 115 µM), hits mostly inhibitors; further: on the % scale 0 is the no-effect control and ±100 the full control effect; nearly all actives have a fitted effect of over 65% in size
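Purified 10nM P. pyralis luciferase with 10uM D-luciferin and 10uM ATP in 50mM Tris acetate pH 7.5, 10mM Mg acetate, 0.01% Tween-20, 0.05% BSA. qHTS titration; luminescence read by CCD imager.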
NPR1 antag = Natriuretic polypeptide receptor (hNpr1) antagonism - Primary qHTS. 76,000 tested, 1.6% active. Atrial natriuretic peptide receptor 1 (Homo sapiens), P16066. Potency, µM (top dose mostly 46.3 µM), without a hit: top-dose activity change, negative = inhibition, hits mostly inhibitors. HEK293 hNpr1 GloSensor cGMP, ANP-stimulated luminescence; calls by dose curve; further: on the % scale 0 is the no-effect control and ±100 the full control effect; nearly all actives have a fitted effect of over 60% in size
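HEK293 cells stably expressing human Npr1 and cGMP GloSensor pGS-40F, loaded 2 h with 2% GloSensor reagent, given compound 30 min at room temperature. Luminescence read before and 20 min after 0.1 nM hNppA.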
NIH3T3 tox = Cytotoxic Profiling in NIH 3T3 Cell Line of Diverse Libraries Using Quantitative High-Throughput Screening | NIH 3T3 viability, CellTiter-Glo ATP luminescence, 48-72 h | Potency, µM (top dose mostly 96.7 µM), without a hit: at the top dose activity change, negative = cytotoxicity, hits mostly inhibitors | 94,000 tested, 4.3% active; further: on the % scale 0 is the no-effect control and ±100 the full control effect; nearly all actives have a fitted effect of over 55% in size
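Cytotoxicity was measured by CellTiter-Glo ATP luminescence after 48 or 72 h compound exposure at 37 °C. Mouse NIH 3T3 fibroblasts were seeded at 400 cells/well and dosed by 23 nL pin transfer.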
GPT2 inhibitor = Primary qHTS assay for inhibitors of Glutamate pyruvate transaminase 2 (GPT2); Recombinant GPT2, coupled pyruvate oxidase/HRP Amplex Red fluorescence; Potency, µM (doses to about 57.7 µM), for the others: top-dose activity change, negative = inhibition, actives largely listed as inhibitors; 100,000 tested, 0.25% active; AID 1671188, 2021; further: on the % scale 0 is the no-effect control and ±100 the full control effect; nearly all actives have a fitted effect of over 60% in size
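Fluorescence of coupled pyruvate oxidase/HRP/Amplex Red system (50uM Amplex, 30 min, dark) reports pyruvate formed by GPT2. Enzyme reaction: 10ng/uL GPT2, 2mM L-alanine, 250uM a-KG, 30 min room temperature, pH 7.5; 50uM AOA control.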
FLuc SDR no ATP = Firefly luciferase (FLuc-C-HiBiT) SDR gain of signal screen - without ATP; 1,300 tested, 7.8% active; Potency, µM (doses to about 32.7 µM), for the others: at the highest dose activation (signal gain), actives largely listed as activators; AID 1963318, 2024; Purified FLuc-C-HiBiT, Nano-Glo HiBiT luminescence, no ATP; shares compounds with FLuc inh-1; further: nearly all actives have a fitted effect of over 55% in size
FLuc SDR ATP = Firefly luciferase (FLuc-C-HiBiT) SDR gain of signal screen - plus ATP; purified FLuc-C-HiBiT + ATP, HiBiT complementation luminescence; AID 1963319, 2024; Potency, µM (titrated, usually from 32.7 µM), inactives show at the highest dose activation (gain of signal), actives largely listed as activators; 1,300 tested, 8.7% active; shares compounds with FLuc inh-1;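 further: signal reports ligand binding via conformational change of the enzyme rather than luciferase catalysis; % of control where 0% means no effect; nearly all actives have a fitted effect of over 55% in size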
FLuc inh-2 = Firefly luciferase (FLuc-C-HiBiT) enzymatic inhibition screen - Functional assay | shares compounds with FLuc inh-1 | purified FLuc-C-HiBiT enzyme, luciferin luminescence | Potency, µM (titrated, usually from 32.7 µM), for inactives: at the highest dose activity change, negative = inhibition, actives largely listed as inhibitors | 1,300 tested, 42% active | AID 1963320, 2024; further: on the % scale 0 is the no-effect control and ±100 the full control effect; nearly all actives have a fitted effect of over 70% in size
* marks the source's active call; other numbers are inactive results; i = inactive; ? = inconclusive; / = no result shown; [ ] = remark or other dose. This is a sample that favours compounds with a hit; in the whole collection about 10% have one here. Unless noted, the call rests on the fitted dose curve; in most records, active means well fitted curve in the direction sought with a large enough effect; inconclusive means small, poorly fitted or top-dose-only effect, or another doubt; inactive means no such curve, though single readings can be large; an effect the other way counts as inactive or inconclusive. Potency means the concentration at half of the fitted maximal effect.

SMILES	HEK cytotox	FLuc inh-1	NPR1 antag	NIH3T3 tox	GPT2 inhibitor	FLuc SDR no ATP	FLuc SDR ATP	FLuc inh-2
COc1cccc(CNC(=O)c2nnn3cc(C)[nH]c(=O)c23)c1	12%	i	2%	-15%	-30%	/	/	/
O=C(c1ccccc1F)N1CCn2c(nnc2-c2ccc(Cl)cc2)C1	1%	/	/	?	i	/	/	/
COc1ccc(-c2nc(-c3cccc(C(=O)O)c3)no2)cc1	/	/	/	/	/	1.1µM*	0.0031µM*	0.0025µM*
COc1ccccc1-c1ncc2c(n1)OCCN(c1cccc(C(F)(F)F)c1)C2=O	?	i	-5%[70.6 µM]	?	?	/	/	/
CO[C@H]1CN(C2CCN(C(=O)Cn3cc(C)cn3)CC2)[C@H]1c1cccnc1	i	/	/	-4%	2%	/	/	/
O=C1c2cnc(-c3ccc(F)cc3F)nc2OCCN1CC1CC1	/	/	/	/	/	30%[49.3 µM]	?	?
CCCN1CCN(C(=O)c2c(OCC3CC3)cc(=O)n3c2CCOCC3)CC1	-16%	/	/	-8%	1%	/	/	/
CN(Cc1ccccc1)C(=O)c1cccc2c1CCN2C(=O)Nc1ccccc1	?	0.79µM*	8.9µM*	?	0%	16%	0.39µM*	0.28µM*
Cc1cnc(C(=O)N2CC[C@@H]3CN(Cc4ccccc4)[C@@H]3C2)cn1	1%	/	/	-6%	?	/	/	/
O=C(c1ccc2oc(-c3cccc(F)c3)nc2c1)N1CCCCC1CCO (configuration not stated)	?	14µM*	-21%	?	-6%	18%	16%	?
COc1ccc(-c2nn(-c3ccc(F)cc3)c(OC(C)=O)c2-c2ccc(NC(C)=O)cc2)cc1OC	?	i	-16%	?	?	/	/	/
CC1CCN(c2ncnc3c2cnn3-c2ccccc2)CC1	/	/	/	/	/	23%	?	6.2µM*
CCC(C)SSc1ncc[nH]1 (configuration not stated)	/	/	/	/	5%	/	/	/
NCC1CCCN(Cc2ccc(-c3nc(-c4ccncc4)cc(=O)[nH]3)cc2)C1 (configuration not stated)	i	i	1%	4%	1%	/	/	/
CCOC(=O)C1(Cc2ccccc2Cl)CCN(Cc2cccnc2)CC1	?	i	-8%	?	1%	/	/	/
CCOc1ccc(C(=O)Nc2cc(-c3nc4ccccc4s3)ccc2OC)cc1	/	/	/	/	/	17%	9%	-5%
Cc1cnc(CCNC(=O)C2CCOCC2)n1C1CCCCCCC1	?	i	-13%	-24%	i	/	/	/
CC(=O)N1CCN(C(=O)C[C@@H]2CCNC[C@@H]2Cc2cc(COc3ccccc3)on2)CC1	-7%	i	-2%	-19%	1%	/	/	/
COc1ccc(N2CC(C(=O)NCc3cccs3)NC2=O)cc1 (configuration not stated)	-26%[172 µM]	i	15%[70.6 µM]	-21%[138 µM]	-7%[88.5 µM]	/	/	/
Cc1ccc(CNC(=O)c2ccc3c(c2)CN(Cc2cnn(C)c2C)CCO3)cc1	?	i	?	-9%	-6%	14%	8%	-7%
CC(C)NC(=O)c1ccc(-c2ccc(N3CCCCCC3)nc2)cc1	?	i	?	?	i	/	/	/
